Screening data: PubChem BioAssay, National Center for Advancing Translational Sciences (NCATS)
Shown are actives, neighbours in structure and some others; about 9% of the full set was active somewhere.
ALDH1A1 block: qHTS Assay for Inhibitors of Aldehyde Dehydrogenase 1 (ALDH1A1); Aldehyde dehydrogenase 1A1 (Homo sapiens), P00352; Purified ALDH1A1, NADH fluorescence, propionaldehyde substrate; Potency, µM (series often up to 75.3 µM), without a hit: at the top dose activity, negative = inhibition, usual class: inhibitors; hit rate 7.3% among 220,000; AID 1030, 2008; active means well fitted inhibition curve with a large enough effect, not every such curve was filed as active; inconclusive means small, poorly fitted or top-dose-only effect, or another doubt; inactive means no such curve, though single readings can be large or run the other way;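 further: plate controls were no enzyme wells and a reference inhibitor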
Target sequence (P00352 whole entry, looked up): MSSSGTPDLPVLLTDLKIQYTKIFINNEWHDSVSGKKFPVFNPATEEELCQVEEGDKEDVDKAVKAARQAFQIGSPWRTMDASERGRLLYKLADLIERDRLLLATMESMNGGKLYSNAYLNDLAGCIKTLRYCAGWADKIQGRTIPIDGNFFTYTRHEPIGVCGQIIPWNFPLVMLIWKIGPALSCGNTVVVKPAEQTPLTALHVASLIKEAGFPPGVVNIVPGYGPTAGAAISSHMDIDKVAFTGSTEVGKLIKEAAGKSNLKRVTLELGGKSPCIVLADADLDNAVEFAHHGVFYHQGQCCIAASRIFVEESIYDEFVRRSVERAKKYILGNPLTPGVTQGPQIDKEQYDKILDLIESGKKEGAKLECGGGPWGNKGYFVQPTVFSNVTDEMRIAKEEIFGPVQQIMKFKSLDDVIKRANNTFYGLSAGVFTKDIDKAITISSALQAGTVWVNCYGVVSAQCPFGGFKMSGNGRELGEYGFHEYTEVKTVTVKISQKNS
IMPase Li cell: qHTS Assay for Identifying the Cell-Membrane Permeable IMPase Inhibitors: Potentiation with Lithium | CHO-M1 cells, IP1 TR-FRET (IP-One), carbachol + lithium | hit rate 0.35% among 210,000 | Potency, µM (series often up to 59.4 µM), inactives show top-dose activity, negative = IMPase inhibition, hits mostly inhibitors | AID 1457, 2008;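 further: IP1 builds up when IMPase is blocked and the TR-FRET signal falls; plate controls were basal vehicle for no effect and high inhibitor control for full effect; nearly all actives have a fitted effect of over 50% in size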
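Steps: plate 2000 CHO-M1 cells per well and culture 16–30 h; add compound and lithium; incubate 30 min, 37C; add d2-IP1 tracer and Eu cryptate anti-IP1 antibody in lysis buffer; read after 10 min at room temperature.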
Lamin A splicing: qHTS Assay for Modulators of Lamin A Splicing | HeLa LMNA splicing GFP/RFP minigene ratio, 48 h | Potency, µM (highest dose often 46.1 µM), without a hit: top-dose ratio change, negative = inhibition, usual class: inhibitors | hit rate 0.01% among 200,000 | AID 1487, 2009; active means well fitted inhibition curve with a large enough effect in the signal ratio, with a control signal flat, not every such curve was filed as active; inconclusive means small, poorly fitted or top-dose-only effect, or effect the other way, or a change in a side signal; the % refers to the signal ratio
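S3 HeLa stable clones carrying a lamin A-EGFP splicing minigene plus DsRed2 were seeded at 600 cells/well in Opti-MEM with 2% FBS, pin-dosed and incubated 48 h at 37°C. Acumen cytometry (488 nm) gave the GFP/RFP total-intensity ratio.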
KinaseGlo FLuc: Counterscreen for Luciferase (Kinase-Glo TM) Inhibition | Luciferin 4-monooxygenase (Photuris pensylvanica), Q27757 | Kinase-Glo luciferase, ATP luminescence, 8 min | Potency, µM (top dose mostly 38.3 µM), for the others: top-dose activity change, negative = inhibition, most hits filed as inhibitors | hit rate 0.28% among 200,000 | AID 1379, 2008; further: nearly all actives have a fitted effect of over 60% in size
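Compounds were added to a substrate mix at pH 7.2 (50 mM imidazole, 10 uM ATP, within the enzyme's linear range), followed by Kinase-Glo detection reagent; luminescence was measured after 8 minutes at ambient temperature.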
HPGD inh: qHTS Assay for Inhibitors of HPGD (15-Hydroxyprostaglandin Dehydrogenase); 15-hydroxyprostaglandin dehydrogenase [NAD(+)] (Homo sapiens), P15428; purified HPGD, NADH fluorescence kinetic, PGE2 substrate; Potency, µM, inactives show top-dose activity change, negative = inhibition, actives largely listed as inhibitors; hit rate 4.3% among 150,000; active means well fitted inhibition curve with a large enough effect, not every such curve was filed as active; inconclusive means small, poorly fitted or top-dose-only effect, or another doubt; inactive means no such curve, though single readings can be large or run the other way
Target sequence (P15428 whole entry, looked up): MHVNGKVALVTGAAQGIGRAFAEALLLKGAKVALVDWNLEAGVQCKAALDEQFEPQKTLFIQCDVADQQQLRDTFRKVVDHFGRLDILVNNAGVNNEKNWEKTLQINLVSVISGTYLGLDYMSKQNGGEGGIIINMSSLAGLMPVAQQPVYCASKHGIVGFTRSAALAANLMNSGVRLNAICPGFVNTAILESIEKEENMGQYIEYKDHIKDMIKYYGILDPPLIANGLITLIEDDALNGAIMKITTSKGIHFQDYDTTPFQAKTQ
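20 nM HPGD preincubated 15 min at room temperature with compound in 50 mM Tris-HCl pH 8, 0.01% Tween 20. Started with 1 mM NAD+ and 30 uM prostaglandin E2; NADH fluorescence (360/450 nm) read 5 times over 30-s intervals, last minus first.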
* marks the source's active call; other numbers are inactive results; ? = inconclusive; / = no result shown; [ ] = remark or other dose. Unless noted, the call rests on the fitted dose curve; in most records, active means well fitted curve in the direction sought with a large enough effect; inconclusive means small, poorly fitted or top-dose-only effect, or another doubt; inactive means no such curve, though single readings can be large; an effect the other way counts as inactive or inconclusive. Unless noted, on the % scale 0 is the no-effect control and ±100 the full control effect; potency means the concentration at half of the fitted maximal effect.

SMILES | ALDH1A1 block | IMPase Li cell | Lamin A splicing | KinaseGlo FLuc | HPGD inh
C/C(=N\NC(=O)c1ccc(-c2ccccc2)cc1)c1cccc(N)c1 | 22µM* | 5% | -6%[46 µM] | -2% | /
Nc1ccc(Sc2ccc([N+](=O)[O-])cc2)cc1 | -7% | -2% | / | 2% | /
N#C/C(=C/c1ccc(N2CCOCC2)o1)C(=O)Nc1ccccc1 | 22µM* | 28% | ? | 0% | /
O=C(O)/C=C/C(=O)N1Cc2cc3ccccc3nc2C1 | 1% | / | / | / | /
CCCc1nc2oc(C(=O)c3ccccc3)c(N)c2c2c1COC(C)(C)C2 | 10µM* | 0%[38.3 µM] | 6% | -3% | -16%
CCOc1ccccc1N1CCN(C(=O)c2cc3c(s2)CCC3)CC1 | -1% | -10%[38.3 µM] | 3% | 3% | 0%
CC(=O)Oc1ccc(OC(C)=O)c(SCCCCCN2CCOCC2)c1 | 3% | 8%[38.3 µM] | ? | -2% | 18µM*
Cc1nc(NS(=O)(=O)c2ccc(Br)cc2)c2c3c(sc2n1)CCC3 | 13µM* | 0%[38.3 µM] | 5% | 7% | -9%
O=C(O)CC(c1cccc2ccccc12)n1cccc1 (stereo not drawn) | -7% | -21%[38.3 µM] | 2% | -3% | 35µM*
O=C(CCN1C(=O)C2C3C=CC(C3)C2C1=O)NCCc1ccccc1 (stereo not drawn) | ? | 3% | -5% | -1% | -10%
Cc1cccc(N2NC(=O)/C(=C/c3ccc(-c4ccc(Cl)c(C(=O)O)c4)o3)C2=O)c1 | ? | 18% | / | -5% | /
Nc1nc(Cl)nc2ccc(Br)cc12 | -11% | -19% | -5% | 0% | -8%
CN1CCN(C(=O)c2cccc(COc3cc(Cl)ccc3Cl)c2)CC1 | 10µM* | 3% | 9% | 3% | -7%
Cc1ccc(O)c(C2=NCCNC(C(F)(F)C(F)F)=C2)c1 | -3% | 14%[38.3 µM] | 8% | -6% | -4%
O=C(c1ccccc1)c1ccc(OCCCCN2CCCCC2)cc1 | ? | 46%[38.3 µM] | 3% | -5% | 1%
CC(C)c1onc(C(=O)N2CCCCC2C)c1[N+](=O)[O-] (stereo not drawn) | -14% | 2% | -4% | -1% | ?
COc1ccc(-n2ncc3c(=O)n(Cc4c(F)cccc4Cl)cnc32)cc1 | 28µM* | 9% | / | 1% | /
O=C(/C=C/c1cccc([N+](=O)[O-])c1)OC1CCCCC1=O (stereo not drawn) | ? | 5% | ? | -2% | /
CC(C)(C)NS(=O)(=O)c1ccc(CCC(=O)NCc2cccnc2)cc1 | ? | 11%[38.3 µM] | -5% | 19% | -8%
CSC1=NC(C)N2C(SC)=NC(C)N12 (stereo not drawn) | -7% | / | / | / | /
COC(=O)N1CCC2(CCN(Cc3ccc(C#N)cc3)CC2)CC1 | ? | 20% | / | -13% | -16%
CC(C)c1ccc(Oc2cccc(C(=O)/C(C#N)=C/N(C)C)c2)cc1 | -10% | 55%[38.3 µM] | 14% | 1% | 16µM*
Cc1ccc(S(=O)(=O)/N=C2\SC(CC(=O)Nc3ccc(F)cc3)C(=O)N2c2ccccc2)cc1 (stereo not drawn) | 5.6µM* | -5% | 1% | -1% | -20%
COc1cccc(N2C(C(C)=O)=NN(c3ccccc3)C2c2ccc(N3CCOCC3)cc2)c1 (stereo not drawn) | 14µM* | 0% | ? | -7% | -7%
Fc1ccc(CSc2ncnc3c2oc2ccccc23)cc1 | 10% | ? | -11% | -2% | ?
SMILES | ALDH1A1 block | IMPase Li cell | Lamin A splicing | KinaseGlo FLuc | HPGD inh
O=S(=O)(NCCCCCNS(=O)(=O)c1ccccc1)c1ccccc1 | 0.56µM* | 6%[38.3 µM] | ? | -2% | -11%
C/C=C(\C)CN1CCN(c2cc(C)ccc2C)CC1 | 16µM* | 2%[38.3 µM] | 5% | -7% | -15%
O=C(COC(=O)c1ccccn1)Nc1ncc(C(F)(F)F)cc1Cl | ? | -14%[38.3 µM] | 17% | -1% | -15%
Cc1cc(C(=O)CN2C(=O)C3CC=CCC3C2=O)c(C)n1-c1ccccc1 (stereo not drawn) | 22µM* | 7%[38.3 µM] | ? | -6% | -13%
O=c1c2cc(NC(=S)N3CCCCCC3)ccc2nc2n1CCCCC2 | ? | 6% | -21%[46 µM] | 4% | /
O=C(Cn1c(=O)n(Cc2ccco2)c(=O)c2cc(Cl)ccc21)NCC1CCCO1 (stereo not drawn) | 25µM* | 17%[38.3 µM] | -8% | 2% | 1%
COc1cccc(Cn2c(=O)c(C)nc3cnc(Oc4cccc(Cl)c4)nc32)c1 | ? | 21% | / | -1% | -17%
O=C(c1ccco1)N1CCN(C(=O)C(Sc2ccccc2)c2ccccc2)CC1 (stereo not drawn) | 14µM* | 36%[38.3 µM] | -21% | -2% | -11%
CN(CC(=O)N1CCCCCC1)S(=O)(=O)c1ccc(Br)s1 | ? | 3%[38.3 µM] | 14% | -4% | 22µM*
O=C(Nc1nccs1)c1nc(-c2ccccc2)n(-c2ccccc2)n1 | 3% | -2%[38.3 µM] | -1% | -1% | -6%
CC(C)c1ccc(S(=O)(=O)N2CCN(C(C)C(=O)Nc3ccccc3-c3ccccc3)CC2)cc1 (stereo not drawn) | 2.8µM* | 0% | 3% | -4% | -7%
N#CCCN1CCN(C(=S)c2ccc(-c3ccc(Cl)cc3)o2)CC1 | 4.5µM* | -13%[38.3 µM] | ? | -2% | 20µM*
NNC(=O)c1ccc([N+](=O)[O-])c(CS(=O)(=O)c2ccc(Cl)cc2)c1 | 11µM* | 1%[38.3 µM] | 9% | -5% | -19%
CN(C)c1ccc(/C=C2\C(=O)Nc3ccccc32)cc1 | 7.1µM* | 23% | 28µM* | -14% | ?
O=C(NCCSc1c[nH]c2ccccc12)c1ccco1 | -2% | 1% | -17% | -2% | 16µM*
CCOC(=O)c1sc(=NC(=O)/C=C/c2ccccc2)n(C)c1C | 5% | -8% | -16%[46 µM] | 4% | /
CC(C)c1nn2c(=O)cc(COC(=O)c3ccc(NC(=O)CCc4ccccc4)cc3)nc2s1 | / | / | 19%[46 µM] | / | /
Cc1ccc(NC2c3ncccc3C(=O)N2Cc2cccs2)cc1 (stereo not drawn) | 28µM* | -1% | 23%[9.22 µM] | 2% | /
COc1ccc(S(=O)(=O)N(CC(=O)Nc2ccc3c(c2)OCO3)c2ccccc2OC)cc1 | ? | 12%[38.3 µM] | ? | -1% | 16µM*
NNC(=O)CN1CCCc2ccccc21 | 6.3µM* | 2% | -10%[46 µM] | -2% | /
Cc1cccc(CNc2ncncc2-c2ccccc2CN(C)C)c1 | 9% | 16% | -6% | / | /
COc1ccc(/C=C(\C#N)C(=O)NCCc2ccccc2)cc1OCc1ccccc1 | ? | 7% | ? | -5% | ?
CCN(CC)c1ccc(/C=N/N2CCN(Cc3ccccc3)CC2)c(O)c1 | ? | 13% | ? | -2% | -16%
CCOc1ccc(S(=O)(=O)NCCc2sc(-c3ccc(C)cc3)nc2C)cc1 | / | / | -2%[46 µM] | / | /
CSCCC(NC(=O)c1cc(C)oc1C)C(=O)O (stereo not drawn) | -3% | 22%[38.3 µM] | -3% | 19% | -7%
COC(=O)C1C(=O)N2CCCSC2=C(C#N)C1c1cccs1 (stereo not drawn) | 6.3µM* | -11%[38.3 µM] | 4% | 3% | -7%
